For 20 compounds, Potency and activity change, positive = activation results are on record in PubChem BioAssay (NCATS).

Values without a mark were called inactive. Records with an inconclusive call do not appear. Activity calls are given as the source filed them. Calls follow the shape of the dose curve; as a rule, active = well fitted curve in the direction sought with a large enough effect; inconclusive = small, poorly fitted or top-dose-only effect, or another doubt; inactive = no such curve, though single readings can be large; an effect the other way counts as inactive or inconclusive.

Experiment [1] has as its target Cytochrome P450 3A4 (Homo sapiens) (UniProt P08684). The experiment is described as follows: qHTS Assay for Inhibitors and Substrates of Cytochrome P450 3A4 (AID 884). Also: potency is read from the fitted curve at half-maximal effect; nearly all actives have a fitted effect of over 50% in size. To be noted: recombinant CYP3A4, Luciferin-PPXE luminescence; series mostly up to 57.1 µM. Put shortly:
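20 nM human CYP3A4 with 25 uM Luciferin-PPXE (at KM) in 200 mM KPO4, preincubated 10 min with compound; NADPH regeneration started a 60 min RT reaction. Luciferin detected by luminescence, normalized to 57 uM ketoconazole as full inhibition.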
A general note: qHTS replaces the single test concentration by a dilution series.

Experiment [2] has the same target. Description: qHTS Assay for Activators of Cytochrome P450 3A4 (AID 885). Also: nearly all actives have a fitted effect of over 65% in size. Particulars: recombinant CYP3A4, Luciferin-PPXE luminescence, 60 min; series mostly up to 57.1 µM. The procedure, abridged: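 20nM CYP3A4 + 25uM Luciferin-PPXE (=KM), 200mM KPO4; cpd 10 min RT; NADPH regen, 60 min RT; stop w/ detection buffer, 20 min; luminescence. Normalized to 57 uM ketoconazole.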

Cytochrome P450 3A4 (Homo sapiens), sequence (P08684 whole entry, looked up): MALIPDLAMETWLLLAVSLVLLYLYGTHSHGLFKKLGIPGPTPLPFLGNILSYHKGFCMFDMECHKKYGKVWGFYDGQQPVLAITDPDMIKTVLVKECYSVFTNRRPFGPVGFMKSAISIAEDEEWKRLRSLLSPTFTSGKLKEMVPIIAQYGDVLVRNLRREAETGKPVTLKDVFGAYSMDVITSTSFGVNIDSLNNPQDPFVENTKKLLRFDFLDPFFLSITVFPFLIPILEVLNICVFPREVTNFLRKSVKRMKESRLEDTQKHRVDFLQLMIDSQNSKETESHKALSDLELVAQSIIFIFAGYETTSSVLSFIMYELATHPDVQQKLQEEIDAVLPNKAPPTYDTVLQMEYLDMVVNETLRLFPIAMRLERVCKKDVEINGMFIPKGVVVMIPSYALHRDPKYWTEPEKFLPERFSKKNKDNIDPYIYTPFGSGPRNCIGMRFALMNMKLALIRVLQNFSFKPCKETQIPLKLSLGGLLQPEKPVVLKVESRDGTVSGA

Consider `COC(=O)c1ccc(C23CC4(C2)[C@H](CN(CC2CCCCC2)[C@@H]4c2ccccc2)C3c2ccc(Cl)nc2)cc1` (stereo not given in full), for which the Potency in experiment [1] is 25.1 µM (active). Also, in experiment [2], the Potency result is “inactive”.

As to `Cc1ccc(S(=O)(=O)N[C@H]2COC(=O)C/C=C\[C@H](C)[C@@H](NS(=O)(=O)c3ccc(C)cc3)COC(=O)C/C=C\[C@@H]2C)cc1`, the Potency in experiment [1] is 3.98 µM (active). The activity change, positive = activation in experiment [2] is -90.7% [at 11.4 µM].

`CCC1=C2CC[C@H]3C(=O)N(c4ccccc4)C(=O)[C@H]3[C@H]2[C@@]2(Cc3ccccc3)C(=NCC3CC3)OC(=O)N2C1=O`: the Potency in experiment [1] is 5.01 µM (active). Further, the Potency entry in experiment [2] is “inactive”.

Regarding `N#Cc1ccc(C23CC4(C2)[C@H](CN(CC2CCCCC2)[C@@H]4c2ccccc2)C3c2ccccc2)cc1` (stereo not given in full), in experiment [1], the Potency is 15.8 µM (active). For the same compound, in experiment [2], the Potency entry is “inactive”.

Turning to `CCC1=C2CC[C@H]3C(=O)NC(=O)[C@H]3[C@H]2[C@@]2(C)C(=NCCc3c[nH]c4ccccc34)OC(=O)N2C1=O`, in experiment [1], the Potency is 12.6 µM (active). In addition, the Potency result in experiment [2] was “inactive”.

On to `CCC1=C(OC(=O)N(CC)CC)N2C(=O)OC(=NCC3CC3)[C@]2(Cc2ccccc2)[C@H]2C1=CC[C@H]1C(=O)N(CC)C(=O)[C@H]12`, for which the Potency in experiment [1] was 5.01 µM (active). In addition, the Potency entry in experiment [2] is “inactive”.

As for `COC(=O)[C@@H]1C[C@H]2CC[C@H](O)C[C@H]2N1Cc1c(F)cccc1Cl`, the Potency in experiment [1] is 15.8 µM (active). Moreover, in experiment [2], the Potency result is “inactive”.

`COC(=O)[C@@H]1C[C@@H]2CC[C@@H](O)C[C@@H]2N1Cc1ccccc1OS(=O)(=O)c1ccc(C)cc1`: the Potency in experiment [1] was 2.51 µM (active). For the same compound, the Potency result in experiment [2] is “inactive”.

Take `CCCCNC(=O)C(c1ccc(OCC(=O)OC)c(C(=O)OC)c1)N(Cc1ccccn1)C(=O)CCCCCN1C(=O)NC(c2ccc(-c3ccccc3)cc2)C(C(=O)OCc2ccccc2)=C1C` (stereo not given): the Potency in experiment [1] is 7.94 µM (active). For the same compound, in experiment [2], the Potency entry is “inactive”.

For the compound `CC(C)(C)N1C(=O)[C@H]2[C@H]3[C@H](O)[C@H](O)C/C(=N/OC[C@@H](O)COCc4ccco4)[C@@H]3CC[C@@H]2C1=O`, in experiment [1], the Potency was 5.01 µM (active). The activity change, positive = activation in experiment [2] was -87.2% [at 11.4 µM].

For `FC(F)(F)c1ccc(C2[C@H]3CN(Cc4cccnc4)[C@H](c4ccccc4)C34CC2(c2cccnc2)C4)cc1` (stereo not given in full), the Potency in experiment [1] is 2 µM (active). Besides, in experiment [2], the Potency entry was “inactive”.

Turning to `C/C(CCN1CCc2nc(-c3ccccc3)c(-c3ccccc3)cc2C1)=N\OC[C@@H](O)COCc1ccco1`, in experiment [1], the Potency was 3.16 µM (active). In experiment [2], the activity change, positive = activation was -86.5% [at 11.4 µM].

Take `O=C1C=C(NCCO)C(=O)c2cnccc21`: the Potency in experiment [1] was 7.94 µM (active). The Potency entry in experiment [2] is “inactive”.

Turning to `CCC1=C(OC(=O)N(CC)CC)N2C(=O)OC(=NCCc3c[nH]c4ccccc34)[C@]2(C)[C@H]2C1=CC[C@H]1C(=O)N(CC(=O)OC)C(=O)[C@H]12`, in experiment [1], the Potency is 2 µM (active). The Potency entry in experiment [2] was “inactive”.

For `CC(=O)OC[C@@H]1O[C@H](CCO/N=C(\C)CCC(=O)OC[C@@H]2O[C@H](C#Cc3ccccc3)C=C[C@@H]2Oc2ccc(C)cc2)C=C[C@@H]1OC(C)=O`, the Potency in experiment [1] is 3.16 µM (active). Also, the activity change, positive = activation in experiment [2] was -92.8% [at 11.4 µM].

`CCC1=C(OC(=O)N(CC)CC)N2C(=O)OC(=NCC3CC3)[C@]2(Cc2ccccc2)[C@H]2C1=CC[C@H]1C(=O)N(CC(=O)OC)C(=O)[C@H]12`: the Potency in experiment [1] is 2 µM (active). For the same compound, in experiment [2], the Potency result is “inactive”.

Turning to `C/C(CCN1CCCc2nc(C)c(C)cc21)=N\OC[C@@H](O)COCc1ccco1`, in experiment [1], the Potency is 3.98 µM (active). Further, the activity change, positive = activation in experiment [2] was -77.3% [at 11.4 µM].

`O=C(N/N=C1/C[C@@H](O)[C@@H](O)[C@@H]2[C@@H]3C(=O)N(Cc4ccc5c(c4)OCO5)C(=O)[C@H]3CC[C@@H]12)OCc1ccccc1`: in experiment [1], the Potency was 1.26 µM (active). Moreover, the activity change, positive = activation in experiment [2] is -74.6% [at 11.4 µM].

For the compound `CCCNC(=O)OC[C@@H]1O[C@H](c2ccccc2)C=C[C@@H]1Oc1ccc(OC)cc1`, the Potency in experiment [1] was 3.98 µM (active). The activity change, positive = activation in experiment [2] was -82.9% [at 11.4 µM].

Regarding `CCC1=C2CC[C@H]3C(=O)N(c4ccccc4)C(=O)[C@H]3[C@H]2[C@@]2(C)C(=NCC3CC3)OC(=O)N2C1=O`, the Potency in experiment [1] is 10 µM (active). Besides, in experiment [2], the Potency result is “inactive”.
